Source: PubChem BioAssay (National Center for Advancing Translational Sciences (NCATS))
hNpr1 antagonist – human Npr1 receptor antagonism; 1.6% of 76,000 active; AID 1347048; HEK293 hNpr1 GloSensor cGMP, ANP-stimulated luminescence; Potency, µM (top dose mostly 46.3 µM), usual class: inhibitors; P16066; calls by dose curve; also: nearly all actives have a fitted effect of over 60% in size
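HEK293 cells stably expressing human Npr1 and cGMP GloSensor pGS-40F, loaded 2 h with 2% GloSensor reagent, given compound 30 min at room temperature. Luminescence read before and 20 min after 0.1 nM hNppA.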
NIH3T3 tox – cytotoxic compounds in NIH 3T3 cells; NIH 3T3 viability, CellTiter-Glo ATP luminescence, 48-72 h; Potency, µM (top dose mostly 96.7 µM), most hits filed as inhibitors; 4.3% of 94,000 active; AID 1345082; also: nearly all actives have a fitted effect of over 55% in size
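Cells were seeded at 400 per well, treated with pin-transferred compound, and kept 48 or 72 hr at 37 °C before CellTiter-Glo addition and luminescence imaging of cellular ATP.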
HEK293 viab – cell viability loss counter-screen; Potency, µM (doses to about 57.1 µM), hits mostly cytotoxic; 0.12% of 150,000 active; HEK-293-SNCA-luc viability, GF-AFC fluorescence, 24 h; also: nearly all actives have a fitted effect of over 30% in size
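HEK-293-SNCA-luc cells (1500/well) plated 24 h, then exposed 24 h to a dilution series; GF-AFC added 30 min at 37C, fluorescence 405/540 nm; normalised to medium-only and DMSO wells, Hill fit.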
SNCA expr inh – inhibitors of alpha-synuclein (SNCA) gene expression. HEK-293 SNCA-luciferase knock-in, luminescence, 24 h. Potency, µM (titrated, usually from 57.2 µM), usual class: inhibitors. 0.17% of 140,000 active; also: nearly all actives have a fitted effect of over 45% in size
FLuc inh-1 – inhibitors of firefly (Photinus pyralis) luciferase; Potency, µM (titrated, usually from 115 µM), usual class: inhibitors; purified P. pyralis luciferase, luminescence, biochemical; P08659; AID 1347043; 2.5% of 76,000 active; also: nearly all actives have a fitted effect of over 65% in size
Target sequence (P08659 whole entry, looked up): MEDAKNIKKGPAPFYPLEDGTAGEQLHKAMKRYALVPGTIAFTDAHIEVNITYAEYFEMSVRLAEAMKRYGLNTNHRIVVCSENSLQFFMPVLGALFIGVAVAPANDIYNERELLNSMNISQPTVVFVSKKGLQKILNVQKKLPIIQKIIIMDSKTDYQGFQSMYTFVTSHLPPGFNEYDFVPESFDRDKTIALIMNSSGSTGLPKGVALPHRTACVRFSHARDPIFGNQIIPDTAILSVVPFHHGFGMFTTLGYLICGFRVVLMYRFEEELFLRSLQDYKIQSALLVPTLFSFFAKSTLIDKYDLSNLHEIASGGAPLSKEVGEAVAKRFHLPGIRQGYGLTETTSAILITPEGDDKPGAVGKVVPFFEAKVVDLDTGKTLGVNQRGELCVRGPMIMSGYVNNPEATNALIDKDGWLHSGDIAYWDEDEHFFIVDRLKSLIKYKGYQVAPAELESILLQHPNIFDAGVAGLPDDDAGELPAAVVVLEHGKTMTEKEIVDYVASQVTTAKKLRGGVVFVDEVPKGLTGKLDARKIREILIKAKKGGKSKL
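Inhibitors were tested against purified firefly luciferase in a biochemical, low-substrate format (both substrates at 10uM) and luminescence measured with a CCD imager.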
HEK293 tox – HEK 293 cell cytotoxicity; 6.6% of 94,000 active; HEK 293 viability, ATP luminescence (CellTiter-Glo), 48-72 h; AID 1345083; Potency, µM (titrated, usually from 115 µM), hits mostly inhibitors; also: nearly all actives have a fitted effect of over 60% in size
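HEK 293 seeded at 250 cells/well receive compound via pintool. After 48 or 72 hr at 37 degree Celsius, 5% CO2 and 95% humidity, CellTiter-Glo is dispensed and luminescence read following 10 min at room temperature.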
FLuc SDR -ATP – binders stabilizing firefly luciferase, without ATP; shares compounds with FLuc inh-1; Purified FLuc-C-HiBiT, Nano-Glo HiBiT luminescence, no ATP; Potency, µM (titrated, usually from 32.7 µM), most hits filed as activators; 7.8% of 1,300 active; also: nearly all actives have a fitted effect of over 55% in size
FLuc SDR ATP – firefly luciferase binding stabilization, ATP added | shares compounds with FLuc inh-1 | purified FLuc-C-HiBiT + ATP, HiBiT complementation luminescence | Potency, µM (highest dose often 32.7 µM), usual class: activators | 8.7% of 1,300 active;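 also: signal reports ligand binding via conformational change of the enzyme rather than luciferase catalysis; nearly all actives have a fitted effect of over 55% in size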
FLuc inh-2 – inhibitors of firefly luciferase enzymatic activity; shares compounds with FLuc inh-1; purified FLuc-C-HiBiT enzyme, luciferin luminescence; Potency, µM (series often up to 32.7 µM), most hits filed as inhibitors; 42% of 1,300 active; also: nearly all actives have a fitted effect of over 70% in size
A number is an active result; – = inactive; ? = inconclusive; · = not tested or not shown; [ ] = remark or other dose. Most compounds without a hit are left out; they make up all but 7.4% or so of the library. Unless noted, calls follow the shape of the dose curve; as a rule, active = well fitted curve in the direction sought with a large enough effect; inconclusive = small, poorly fitted or top-dose-only effect, or another doubt; inactive = no such curve, though single readings can be large; an effect the other way counts as inactive or inconclusive.

SMILES	hNpr1 antagonist	NIH3T3 tox	HEK293 viab	SNCA expr inh	FLuc inh-1	HEK293 tox	FLuc SDR -ATP	FLuc SDR ATP	FLuc inh-2
Cc1cccc(NC(=O)Nc2ccc(F)cc2)n1	·	·	–	–	·	·	–	–	?
Nc1ncnc2c1ncn2[C@@H]1O[C@H](CO)[C@@H](O)[C@@H]1O	·	·	–	?	·	·	–	–	–
COc1ccccc1Oc1c(NS(=O)(=O)c2ccc(C)cn2)nc(-c2ccncc2)nc1OC	·	·	–	·	·	·	·	·	·
Cc1ccc(C(=O)N2CCC(C(=O)N3CCC(c4ccccc4)CC3)CC2)cc1	·	?	–	–	·	?	·	·	·
C[C@H](C(=O)N1CCOCC1)C1CC[C@@]2(C)Cc3sc(-c4ccccc4)nc3[C@@H](C)[C@@H]2[C@H]1O (stereo not given in full)	–	?	–	3.2µM	14µM	?	6.2µM	?	3.5µM
CCOC(=O)N1CCC(COc2ccc3c(cnn3CCC(=O)O)c2)CC1	–	?	–	–	?	–	·	·	·
Cc1cc(NCCc2cnccn2)nc(-c2ccccc2O)n1	–	?	–	–	10µM	?	–	–	–
COc1cccc(-c2csc(CN3CCCC(C)(NC(C)=O)C3)c2)c1 (stereo not given)	–	?	–	–	5µM	?	–	–	?
NS(=O)(=O)c1cccc(N=Cc2c(O)[nH]c3ccccc23)c1	·	·	·	·	·	·	–	–	–
C[C@H](C(=O)NCCN1CCOCC1)C1CC[C@@]2(C)Cc3sc(CSc4ccccc4)nc3[C@@H](C)[C@@H]2[C@H]1O (stereo not given in full)	10µM	?	–	–	11µM	40µM	–	–	?
COc1ccc(-c2cn3cc(C(=O)NCCCc4ccccc4)nc3s2)cc1	·	?	–	–	·	?	·	·	·
O=C(NCc1ccncc1)C1CCN(C(=O)c2ncn3c2COC(c2ccc(F)cc2)C3)CC1 (stereo not given)	–	–	–	–	7.9µM	–	–	?	?
CCNc1cc(N2CCC(CCC(=O)O)CC2)ncn1	–	–	–	1.3µM	32µM	–	–	9.9µM	5.6µM
O=C1CC(c2nc3ccccc3[nH]2)CN1c1cccc(Cl)c1 (stereo not given)	·	·	–	–	·	·	·	·	·
CN1C[C@@H](NS(=O)(=O)c2ccc(C#N)cc2)C[C@H]1c1nc(-c2ccc(Cl)cc2)no1	?	?	–	–	10µM	?	–	–	?
COC(=O)C1CCN(c2csc3ccc(C)cc3c2=O)CC1	·	·	–	–	·	·	–	?	7.9µM
CN(C)C(=O)N1CCN(c2ccc3nnc(C4CC4)n3n2)CC1	·	–	·	·	·	–	·	·	·
COc1c(C)cccc1C(=O)Nc1ccc(-c2nc3ccccc3s2)c(Cl)c1	·	·	–	–	·	·	–	–	–
O=C(NCc1ccco1)c1cccc2c1CCN2C(=O)Nc1ccc(F)cc1	?	?	–	–	2.2µM	?	?	1.8µM	1.1µM
CSc1ccc(CNC(=O)C2CCN(C(=O)c3ncn4c3COC(c3ccccc3)C4)CC2)cc1 (stereo not given)	–	–	–	–	13µM	–	–	?	?
O=C(COc1ccccc1[N+](=O)[O-])Nc1cccc(-c2nc3ccccc3s2)c1	·	·	–	–	·	·	–	–	–
COc1ccc(CC(=O)NC2CCN(C(=O)c3ccc(-c4ncccc4C#N)cc3)CC2)cc1	·	?	–[12.5 µM]	–	·	–	·	·	·
c1ccc(-c2noc(-c3ccc(OC4CNC4)cc3)n2)cc1	8.9µM	22µM	–	10µM	0.71µM	25µM	?	?	2.8µM
O=C(Nc1ccc(F)cc1)c1nc2sccn2c1-c1ccc(F)cc1	·	?	–	–	·	?	·	·	·
COc1ccc(Cl)cc1C(=O)N1CCC(Oc2nccnc2N(C)C)C1 (stereo not given)	–	–	–	–	?	?	·	·	·
SMILES	hNpr1 antagonist	NIH3T3 tox	HEK293 viab	SNCA expr inh	FLuc inh-1	HEK293 tox	FLuc SDR -ATP	FLuc SDR ATP	FLuc inh-2
COc1cccc(-c2ccc(CN3CCCC(NC(=O)N(C)C)C3)cc2)c1 (stereo not given)	·	?	–	–	·	?	·	·	·
O=C(NC1CCN(c2ccnc3ccnn23)C1)c1ccc(F)cc1 (stereo not given)	·	–	–	–	·	?	·	·	·
CNC(=O)C1CCCN(c2nccc(Nc3ccccc3OC)n2)C1 (stereo not given)	·	–	–[12.5 µM]	–	·	?	·	·	·
Cc1cccc(N2CCN(C(=O)CSCc3ccc(F)cc3)CC2)c1C	·	·	–	–	·	·	–	–	–
O=C(NCc1cccc(Cl)c1)C1CCCN(c2nn3cc(-c4ccc(F)cc4)nc3s2)C1 (stereo not given)	·	·	–	–	·	·	–	?	?
O=C(Nc1ccc(O)c(-c2nc3ccccc3s2)c1)c1cc2ccccc2o1	·	·	·	·	·	·	–	–	–
COc1ccc(NC(=O)O[C@@H]2CC[C@]3(C)C(CC[C@@H](O)[C@H]3CC(=O)NCc3ccccc3)[C@]2(C)CO)cc1 (stereo not given in full)	–	–	–	–	–	?	·	·	·
Cn1ccnc1C(O)c1cc2n(n1)CCN(c1ncnc3nc[nH]c13)C2 (stereo not given)	–	–	–	?	–	–	–	–	–
O=C(COc1ccccc1[N+](=O)[O-])Nc1ccc(-c2nc3ccccc3s2)cc1	·	·	–	–	·	·	–	–	–
N#CC1CCN(C(=O)c2nc3cccnc3n(Cc3ccccc3)c2=O)CC1	·	–	–	–	·	–	·	·	·
C[C@H](C(=O)N(C)CCC#N)C1CC[C@@]2(C)Cc3sc(NC(=O)c4cccn4C)nc3[C@@H](C)[C@@H]2[C@H]1O (stereo not given in full)	?	?	–	?	5µM	?	–	?	7µM
Cc1cnc(CC2CCCN(S(=O)(=O)c3cccs3)C2)n1C(C)C (stereo not given)	·	–	–	–	·	?	·	·	·
N#Cc1c(-n2ncnc2-c2cccc(Br)c2)sc2c1CCCCC2	·	·	–	–	·	·	–	?	3.1µM
O=C(Cc1ccccc1)Nc1cc(-c2cccnc2)nn1-c1ccccc1	·	?	–	–	·	?	·	·	·
O=C(c1nccc2ccccc12)N1CCC2(CC1)NCCc1c2[nH]c2ccccc12	–	–	–[12.5 µM]	–	–	–	·	·	·
Cc1ccc(-c2cccc(COc3cnc4c(ccn4CC(=O)O)c3)c2)cc1	–	–	–	–	7.9µM	?	–	–	?
O=C(Nc1ccc2c(c1)OCO2)c1cccc2c1CCN2C(=O)Nc1ccc(F)cc1	7.1µM	–	–	–	0.71µM	?	–	0.25µM	0.2µM
COc1ccc(C(=O)Nc2ccccc2-c2nc3ccccc3s2)c(OC)c1	·	·	–	–	·	·	–	–	–
